From the supplement of paper PMC10849652
The full data set covers some 7,900 targets. This sample favours those with a hit. About 0.6% of all pairs of compound and target were hits. Unmarked numbers belong to inactive results.

What was measured:
Test in all cases: log2 fold change, soluble protein after heating vs DMSO (PISA); higher = thermal stabilisation; K562 cells, 10 uM, 30 min; active = over 0.2 and 3.5 SD of the protein, either way, in both replicates (recomputed)
[1] = compound: CS(=O)(=O)c1ccc(-c2cnc(N)c(C(=O)Nc3ccccc3)n2)cc1
How it was run: (§1)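 Soluble protein was quantified by TMTpro 16plex LC-MS/MS after channel sums were equalised. It was obtained as the supernatant after 21,000xg for 90 min from pooled aliquots of K562 cells (2×10^6 cells/mL, 10 μM compound, 30 min) heated for 3 min across 48°C-58°C and extracted in PBS with 0.5% NP-40 at 4°C. Thermal stability values are relative to control samples and come from duplicates. They are given as log2 fold changes.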

crizotinib = compound: C[C@@H](Oc1cc(-c2cnn(C3CCNCC3)c2)cnc1N)c1c(Cl)ccc(F)c1Cl [crizotinib]
How it was run: as §1

[2] = compound: C[C@@H]1COCCN1C2=NC(=NC(=C2)C3(CC3)S(=O)(=O)C)C4=C5C=CNC5=CC=C4
How it was run: as §1

[3] = compound: C[C@H](C1=CC=C(C=C1)C(=O)NC2=C3C=CNC3=NC=C2)N
How it was run: as §1

duvelisib = compound: C[C@H](Nc1ncnc2nc[nH]c12)c1cc2cccc(Cl)c2c(=O)n1-c1ccccc1 [duvelisib]
How it was run: as §1

gandotinib = compound: Cc1cc(Nc2cc(CN3CCOCC3)c3nc(C)c(Cc4ccc(Cl)cc4F)n3n2)n[nH]1 [gandotinib]
How it was run: as §1

tozasertib = compound: Cc1cc(Nc2cc(N3CCN(C)CC3)nc(Sc3ccc(NC(=O)C4CC4)cc3)n2)n[nH]1 [tozasertib]
How it was run: as §1

[4] = compound: Cc1cc(SCc2sc(-c3ccc(C(F)(F)F)cc3)nc2C)ccc1OCC(=O)O
How it was run: as §1

doramapimod = compound: Cc1ccc(-n2nc(C(C)(C)C)cc2NC(=O)Nc2ccc(OCCN3CCOCC3)c3ccccc23)cc1 [doramapimod]
How it was run: as §1

ispinesib = compound: Cc1ccc(C(=O)N(CCCN)[C@@H](c2nc3cc(Cl)ccc3c(=O)n2Cc2ccccc2)C(C)C)cc1 [ispinesib]
How it was run: as §1

bafetinib = compound: Cc1ccc(NC(=O)c2ccc(CN3CC[C@H](N(C)C)C3)c(C(F)(F)F)c2)cc1Nc1nccc(-c2cncnc2)n1 [bafetinib]
How it was run: as §1

[5] = compound: Cc1cccc(CC(=O)N2CCc3c2ccc(-c2cn(C)c4ncnc(N)c24)c3F)n1
How it was run: as §1

nilotinib = compound: Cc1cn(-c2cc(NC(=O)c3ccc(C)c(Nc4nccc(-c5cccnc5)n4)c3)cc(C(F)(F)F)c2)cn1 [nilotinib]
How it was run: as §1

[6] = compound: Cc1nc(Nc2n[nH]c3c2CN(C(=O)N[C@H](CN(C)C)c2ccccc2)C3(C)C)c2sccc2n1
How it was run: as §1

dasatinib = compound: Cc1nc(Nc2ncc(C(=O)Nc3c(C)cccc3Cl)s2)cc(N2CCN(CCO)CC2)n1 [dasatinib]
How it was run: as §1

[7] = compound: Cc1ncc(-c2ccnc(Nc3ccc(S(C)(=O)=O)cc3)n2)n1C(C)C
How it was run: as §1

[8] = compound: Cn1cc(-c2ccc3c(c2)CCN3C(=O)Cc2cccc(C(F)(F)F)c2)c2c(N)ncnc21
How it was run: as §1

[9] = compound: Cn1cc(-c2ccc3nnc(C(F)(F)c4ccc5ncccc5c4)n3n2)cn1
How it was run: as §1

tipifarnib = compound: Cn1cncc1[C@@](N)(c1ccc(Cl)cc1)c1ccc2c(c1)c(-c1cccc(Cl)c1)cc(=O)n2C [tipifarnib]
How it was run: as §1

mubritinib = compound: FC(F)(F)c1ccc(/C=C/c2nc(COc3ccc(CCCCn4ccnn4)cc3)co2)cc1 [mubritinib]
How it was run: as §1

Chain of UniProt Q53H47 (Q53H47 whole entry, looked up): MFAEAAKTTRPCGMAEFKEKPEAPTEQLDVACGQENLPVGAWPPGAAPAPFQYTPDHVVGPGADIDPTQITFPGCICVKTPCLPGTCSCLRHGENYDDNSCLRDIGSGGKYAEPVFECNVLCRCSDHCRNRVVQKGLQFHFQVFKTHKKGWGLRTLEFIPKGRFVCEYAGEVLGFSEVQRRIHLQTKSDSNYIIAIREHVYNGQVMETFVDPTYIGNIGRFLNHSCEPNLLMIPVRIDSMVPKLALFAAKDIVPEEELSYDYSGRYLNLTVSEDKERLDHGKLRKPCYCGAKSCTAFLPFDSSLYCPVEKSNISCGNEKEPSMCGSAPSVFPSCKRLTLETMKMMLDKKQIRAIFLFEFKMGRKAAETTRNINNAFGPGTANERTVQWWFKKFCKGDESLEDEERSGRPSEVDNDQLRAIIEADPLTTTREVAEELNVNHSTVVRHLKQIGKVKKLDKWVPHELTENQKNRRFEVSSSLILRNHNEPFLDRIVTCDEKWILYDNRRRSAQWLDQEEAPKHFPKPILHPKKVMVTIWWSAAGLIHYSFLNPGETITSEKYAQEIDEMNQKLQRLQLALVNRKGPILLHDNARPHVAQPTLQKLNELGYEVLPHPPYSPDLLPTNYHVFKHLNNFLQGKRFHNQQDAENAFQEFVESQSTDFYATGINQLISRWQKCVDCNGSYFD
Chain of UniProt Q15758 (Q15758 whole entry, looked up): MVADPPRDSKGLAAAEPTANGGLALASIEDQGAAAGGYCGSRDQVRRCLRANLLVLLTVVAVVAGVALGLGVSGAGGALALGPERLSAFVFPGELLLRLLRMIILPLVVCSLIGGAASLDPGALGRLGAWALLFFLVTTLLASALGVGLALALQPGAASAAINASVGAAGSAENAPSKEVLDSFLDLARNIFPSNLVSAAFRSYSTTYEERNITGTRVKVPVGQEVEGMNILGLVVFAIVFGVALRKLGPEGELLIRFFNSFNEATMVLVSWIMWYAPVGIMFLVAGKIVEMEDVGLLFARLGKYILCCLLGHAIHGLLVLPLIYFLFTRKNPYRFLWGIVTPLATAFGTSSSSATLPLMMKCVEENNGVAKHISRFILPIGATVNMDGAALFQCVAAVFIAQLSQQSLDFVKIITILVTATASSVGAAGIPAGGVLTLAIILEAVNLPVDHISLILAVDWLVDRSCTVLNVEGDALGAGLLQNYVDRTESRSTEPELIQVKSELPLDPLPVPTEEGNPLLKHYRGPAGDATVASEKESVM
Chain of UniProt P05543 (P05543 whole entry, looked up): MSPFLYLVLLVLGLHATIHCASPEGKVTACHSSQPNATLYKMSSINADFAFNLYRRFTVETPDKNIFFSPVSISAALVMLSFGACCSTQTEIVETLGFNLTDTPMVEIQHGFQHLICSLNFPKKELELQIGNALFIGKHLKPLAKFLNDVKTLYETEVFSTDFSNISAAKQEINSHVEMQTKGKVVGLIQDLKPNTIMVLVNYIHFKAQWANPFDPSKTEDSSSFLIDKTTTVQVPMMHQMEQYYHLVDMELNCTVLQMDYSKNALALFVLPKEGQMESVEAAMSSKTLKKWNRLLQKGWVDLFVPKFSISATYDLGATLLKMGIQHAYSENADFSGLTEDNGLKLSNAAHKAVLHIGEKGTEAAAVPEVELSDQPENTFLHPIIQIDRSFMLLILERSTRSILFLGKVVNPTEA
Chain of UniProt Q15418 (Q15418 whole entry, looked up): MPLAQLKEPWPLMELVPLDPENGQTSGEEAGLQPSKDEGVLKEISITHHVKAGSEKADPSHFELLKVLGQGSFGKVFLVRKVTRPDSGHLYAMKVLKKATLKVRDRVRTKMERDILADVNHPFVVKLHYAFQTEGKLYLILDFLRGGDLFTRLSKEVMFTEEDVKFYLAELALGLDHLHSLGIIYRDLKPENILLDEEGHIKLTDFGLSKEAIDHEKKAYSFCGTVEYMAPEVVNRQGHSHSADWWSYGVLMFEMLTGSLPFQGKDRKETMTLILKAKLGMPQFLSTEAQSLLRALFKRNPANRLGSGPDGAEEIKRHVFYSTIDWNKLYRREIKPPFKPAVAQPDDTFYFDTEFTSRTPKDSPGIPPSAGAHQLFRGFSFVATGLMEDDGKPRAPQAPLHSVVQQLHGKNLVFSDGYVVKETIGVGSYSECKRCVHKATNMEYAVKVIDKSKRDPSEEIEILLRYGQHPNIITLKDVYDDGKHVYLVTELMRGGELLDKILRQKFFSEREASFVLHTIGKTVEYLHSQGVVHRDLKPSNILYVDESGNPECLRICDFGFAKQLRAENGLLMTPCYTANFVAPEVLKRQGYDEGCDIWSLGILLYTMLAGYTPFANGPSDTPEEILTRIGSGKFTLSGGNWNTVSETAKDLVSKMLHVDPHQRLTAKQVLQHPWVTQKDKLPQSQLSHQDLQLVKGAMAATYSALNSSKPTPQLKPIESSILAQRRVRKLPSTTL
Chain of UniProt P35244 (P35244 whole entry, looked up): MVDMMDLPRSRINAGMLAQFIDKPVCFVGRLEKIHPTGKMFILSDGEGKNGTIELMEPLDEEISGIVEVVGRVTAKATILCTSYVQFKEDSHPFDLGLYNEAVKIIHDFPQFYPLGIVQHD
Chain of UniProt Q9BY42 (Q9BY42 whole entry, looked up): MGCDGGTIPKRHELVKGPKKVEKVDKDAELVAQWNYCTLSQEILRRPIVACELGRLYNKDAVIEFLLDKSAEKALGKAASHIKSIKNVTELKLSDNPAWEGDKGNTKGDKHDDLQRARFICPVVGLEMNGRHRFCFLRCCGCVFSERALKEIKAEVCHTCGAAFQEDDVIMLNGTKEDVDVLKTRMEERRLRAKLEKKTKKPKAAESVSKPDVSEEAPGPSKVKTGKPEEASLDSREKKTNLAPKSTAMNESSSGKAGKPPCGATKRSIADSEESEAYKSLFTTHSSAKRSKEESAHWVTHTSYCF

Target | log2 fold change [1] | log2 fold change (crizotinib) | log2 fold change [2] | log2 fold change [3] | log2 fold change (duvelisib) | log2 fold change (gandotinib) | log2 fold change (tozasertib) | log2 fold change [4] | log2 fold change (doramapimod) | log2 fold change (ispinesib) | log2 fold change (bafetinib) | log2 fold change [5] | log2 fold change (nilotinib) | log2 fold change [6] | log2 fold change (dasatinib) | log2 fold change [7] | log2 fold change [8] | log2 fold change [9] | log2 fold change (tipifarnib) | log2 fold change (mubritinib)
RPS6KA1 isoform 2 (UniProt Q15418) | 0 | -0.259 | 0.138 | -0.066 | 0.03 | -0.199 | 0.002 | 0.066 | -0.026 | 0.021 | -0.051 | 0.081 | -0.002 | -0.569 (active) | -0.281 | -0.044 | -0.019 | 0 | -0.056 | 0.041
RTF2 (UniProt Q9BY42) | -0.005 | 0.234 | -0.061 | -0.089 | 0.116 | 0.104 | 0.166 | -0.003 | -0.083 | 0.151 | -0.074 | -0.001 | -0.045 | -0.125 | -0.012 | 0.039 | -0.071 | -0.039 | -0.065 | -0.047
SETMAR (UniProt Q53H47) | 0.077 | 0.036 | -0.028 | 0.134 | -0.004 | -0.129 | -0.061 | 0.003 | 0.024 | 0.164 | 0 | -0.07 | -0.104 | 0.117 | -0.013 | 0.163 | 0.028 | 0.127 | 0.054 | 0.04
SLC1A5 (UniProt Q15758) | 0.026 | 0.13 | 0.072 | -0.186 | 0.044 | -0.105 | -0.064 | -0.091 | -0.007 | 0.167 | 0.041 | 0.004 | 0.067 | 0.023 | 0.023 | 0.014 | 0.035 | -0.032 | 0.026 | 0.052
SERPINA7 (UniProt P05543) | -0.16 | 0.133 | -0.095 | 0.257 | -0.201 | -0.02 | -0.046 | -0.158 | 0.217 | 0.068 | -0.191 | -0.152 | 0.05 | 0.115 | 0.098 | 0.392 | 0.238 | 0.001 | 0.104 | -0.247
RPS20 isoform 2 (UniProt P60866) | -0.062 | 0.013 | -0.176 | 0.174 | -0.034 | 0.129 | 0.008 | 0.004 | 0.048 | -0.066 | 0.178 | -0.005 | -0.006 | 0.223 | 0.05 | -0.071 | -0.078 | -0.008 | 0.094 | -0.059
RPS2 (UniProt P15880) | -0.045 | 0.043 | -0.369 | 0.286 | -0.162 | 0.202 | -0.007 | 0.007 | 0.131 | -0.162 | 0.284 | 0 | 0 | 0.198 | 0.13 | -0.035 | -0.216 | -0.105 | 0.077 | -0.095
RPA3 (UniProt P35244) | -0.044 | 0.042 | -0.162 | -0.098 | 0.043 | 0.11 | 0.053 | 0.003 | -0.054 | 0.109 | 0.023 | 0.086 | -0.034 | -0.047 | 0.016 | 0.022 | 0.105 | -0.002 | 0.014 | 0.024
